# Hit rate of the full screen: of about 330,000 compounds, about 1,900 (0.58%) were called active. Not shown: some 4% with an inconclusive outcome. A selection follows. Results with a measured potency or affinity are listed apart. Unmarked numbers belong to inactive results. Cut-off read from the data, not from the text of the source: inconclusive = inhibition above about 70% without an active follow-up result; inactive = below that.
# Assay: M. tuberculosis growth inhibition, HTS (AID 449762);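 note: bacterial growth assessed after seven days of incubation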
# Details: M. tuberculosis H37Rv growth inhibition, 7H9 media; at 25 µM; stronger effect = higher value
row,SMILES,inhibition [%]
1,COC(=O)c1nonc1NCn1nnc2ccccc21,-13.7
2,Cc1ccccc1-n1c(-c2ccoc2)nc2ccccc2c1=O,13.6
3,O=C(CCN1CCN(c2ccccc2F)CC1)Nc1ccc(F)cc1,-1.83
4,S=c1[nH]nc(C2CCCCC2)n1/N=C/C=C/c1ccccc1,0.75
5,Cc1cc(C(=O)OCC(=O)N2CCc3ccccc32)c(C)o1,0.97
6,CC(C)(C)c1ccc(OCCC(=O)OCC(=O)NC2CC2)cc1,-4.78
7,Cc1ccc(OCCC(=O)OCC(=O)NC(=O)NC2CCCC2)cc1,6.88
8,Cc1cc(=O)oc2c(C)c(OC(C)C(=O)NCC(O)c3ccccc3)ccc12 (stereo not drawn),0.93
9,C[C@H](CO)N1C[C@H](C)[C@@H](CN(C)S(=O)(=O)c2ccc(F)cc2)Oc2c(NC(=O)NC3CCCCC3)cccc2C1=O,6.78
10,CCOC(=O)C1CCCN(C2CCN(Cc3nc(-c4ccccc4)no3)CC2)C1 (stereo not drawn),-1.09
11,Cc1c(Nc2cc(=O)oc3ccccc23)c(=O)n(-c2ccccc2)n1C,-1.53
12,CCCc1ccc(S(=O)(=O)NCCc2ccncc2)cc1,2.76
13,CCCCc1ccc(S(=O)(=O)NCCc2ccncc2)cc1,21.7
14,CCC(C(=O)Nc1cccc(S(=O)(=O)N(C)c2ccccc2)c1)c1ccccc1 (stereo not drawn),-1.21
15,COc1cccc(Nc2c([N+](=O)[O-])cncc2[N+](=O)[O-])c1,65.1
16,O=C(O)c1cccc(Nc2ccc([N+](=O)[O-])c3nonc23)c1,2.67
17,O=C(COC(=O)CSc1ccc(F)cc1)NCc1ccco1,-1.1
18,O=C(O)c1cccc(S(=O)(=O)Nc2cccc3ccccc23)c1,20.9
19,CCN(CC)CCOc1ccc2c(c1)C(=NO)c1cc(OCCN(CC)CC)ccc1-2,9.59
20,NC(N)=NN=C1c2ccccc2-c2ccccc21,6.09
21,O=C(Cc1cccc(NC(=O)C2CCN(C(=O)C3CCCC3)CC2)c1)Nc1cccc(C(=O)N2CCCC2)c1,-2.63
22,CC(=O)Nc1ccc(NS(=O)(=O)c2ccc(-c3cnc(C4CC4)o3)cc2)cc1,-1.71
23,COc1ccc(Cl)cc1S(=O)(=O)N(C)CC(=O)N1CCCC1,7.61
24,Cc1ccc(C)c(NC(=O)COc2coc(CN3CCc4ccccc43)cc2=O)c1,47.8

row,SMILES,inhibition [%]
1,CCOC(=O)c1ccc(NC(=O)COc2coc(CN3CCc4ccccc43)cc2=O)cc1,34.3
2,COc1ccc(OC)c(NC(=O)Cn2cc(C#N)c3ccccc32)c1,-1.64
3,Cc1ccc(S(=O)(=O)NC(=O)COc2ccccc2C)c(C)c1,0.6
4,O=C(CCC1CCCCC1)NC1=NCCS1,-6.25
5,Cc1cc(NC2CCCCC2)nc2ccccc12,10
6,c1ccc(N/N=C2\CCCc3ccccc32)nc1,9.09
7,O=C(NNC(=O)C1CCN(C(=O)Nc2ccccc2)CC1)c1ccc([N+](=O)[O-])cc1,-0.74
8,COc1cc(NC(=O)NNC(=O)c2cc3occc3n2C)cc(OC)c1OC,-1.55
9,O=C(Nc1ccc(OC(F)F)cc1)c1ncc(Cl)c(Cl)c1Cl,3.27
10,Cc1ccc(CS(=O)(=O)c2ncc(Cl)c(C(=O)Nc3ccc(OC(F)F)cc3)n2)cc1,1.02
11,CCCCN(C(=O)c1c(CC)noc1C)c1c(N)n(CCCC)c(=O)[nH]c1=O,-5.14
12,COc1cccc(CNC(=O)c2nnn(CC(=O)Nc3ccc4c(c3)OCO4)c2N)c1,-1.11
13,CCOC(=O)c1ccc(Oc2nc(OC)nc(N(C)C)n2)cc1,4.44
14,CCOC(=O)c1ccc(Oc2nc(N(C)C)nc(N(C)C)n2)cc1,17
15,CCc1nnc(N/N=C/c2ccccc2F)n1N,31.3
16,CCc1nnc(N/N=C/c2cc(Br)c(O)cc2O)n1N,0.32
17,CCN(CCn1cccn1)Cc1nc(-c2ccc(C(=O)OC)cc2)no1,24
18,COC(=O)c1ccc(-c2noc(CN(Cc3ccncc3)CC3CCCO3)n2)cc1 (stereo not drawn),41.2
19,O=C(CSc1nnnn1C1CCCC1)N1CCOCC1,-0.48
20,COc1ccc(NC(=O)CCN2CCN(S(=O)(=O)c3cc(Cl)ccc3Cl)CC2)cc1,-9.19
21,Fc1ccccc1Oc1nc(-c2ccncc2)nc2ccccc12,4.31
22,O=C(N/N=C/c1c(O)n(Cc2ccccc2)c(=O)[nH]c1=O)c1ccccc1O,14.7
23,CC(=O)Nc1nc2ccccc2[nH]1,-2.83
24,O=C(Nc1nc2ccccc2[nH]1)C1CC1,-4.47

# Reference: PubChem BioAssay AID449762 (Southern Research Specialized Biocontainment Screening …, 2010)
